This is an account of results in ChEMBL document CHEMBL4513149, “CO-ADD screening of MMV (CH) - MMV compounds” (2021).

SMILES strings stand for the structures. The whole screen tested about 23,000 compounds, of which about 30 (0.1%) showed an effect of 50% or more. What follows is part of a selection rich in strong results, with near analogues and random picks from the rest. Potency and affinity values are given separately.

This assay relates to Pseudomonas aeruginosa. To be noted: Concentration 20 uM; ASSAY_TEST Inhibition of Bacterial Growth; detection method Absorption (OD600); MEDIA CAMHB; plate type 384well; NBS; CORNING #3640; time 18 hr.
For `Cl.O=C(Nc1ccc(N2CCNCC2)nc1)c1oc(-c2ccccc2)nc1C(F)(F)F`, the Inhibition – broadly, the drop in the measured response relative to a control, in per cent – is -17.92%. The figure for `N=C(N)c1ccc(-c2cc(-c3ccccc3)on2)cc1` is 13.36%; for `CC(C)=CCC/C(C)=C\CNCCNC1C2CC3CC(C2)CC1C3` (centres undefined) it is 27.33%. With `O=C(c1ccc(F)cc1)N(CCNc1ccccc1)c1ccccc1`, the Inhibition is 12.58%.
